Inconclusive results are not listed. The source holds several records for some structures; these can differ, active in one and inactive in another. Active and inactive are the calls of the source. How the source made its calls, unless noted: active means hit-call score of the fitted dose curve at least 0.9, where 1 is the maximum; inconclusive means response in the unintended direction; inactive means score below 0.9.
How the values were obtained:
[1] = system: Sodium/Iodide Symporter (NIS), SLC5A5 (gene 6528); assay: CPHEA_Stoker_NIS_Inhibition_RAIU: CPHEA's Radioactive Iodide Uptake (RAIU) Assay for Sodium/Iodide Symporter (NIS) Inhibition, Stoker and Laws Labs (AID 2283841)
Summary of the method: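 HEK293T cells stably expressing human NIS (hNIS-HEK293T-EPA) were exposed to test chemicals at 0.001–100uM (0.5% final DMSO) with 125I at a final 329pM in HBSS/10mM HEPES pH 7.4. After 2 hours at room temperature and ice-cold washes, intracellular 125I was counted as CPM and normalized to DMSO wells.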

[2] = CPHEA_Stoker_NIS_Cytotoxicity: Cytotoxicity Assessment for CPHEA's Radioactive Iodide Uptake (RAIU) Assay for Sodium/Iodide Symporter (NIS) Inhibition, Stoker and Laws Labs (AID 2283897);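 on AC50: active means loss of ATP signal versus DMSO meaning cytotoxicity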
Summary of the method: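 hNIS-HEK293T-EPA human kidney cells were exposed for 2 hours at room temperature to test chemicals (0.001–100uM, 0.5% final DMSO) in HEPES-buffered HBSS, pH 7.4. Viability was read as ATP content by luciferase bioluminescence, loss of signal versus DMSO.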

[3] = system: zebrafish Peroxisome Proliferator-activated Receptor gamma (PPARg), gene 557037; assay: ATG_zfPPARg_XSP2: Attagene TRANS-FACTORIAL Multi-Species (XSP2) HepG2 Assay for zebrafish Peroxisome Proliferator-activated Receptor gamma (PPARg) (AID 2283833);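 further: actives increase reporter signal over DMSO so AC50 reflects activation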
Summary of the method: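 HepG2 cells transiently transfected with multiplexed GAL4-UAS reporter units expressing chimeric NR-Gal4 receptors, dosed 24 h. Reporter mRNA quantified by RT-PCR, fluorescent labelling, HpaI digestion and capillary electrophoresis; gain of signal fitted against DMSO.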

[4] = system: turtle Thyroid Hormone Receptor, alpha (TRa), gene 101949057; assay: ATG_trTRa_XSP2: Attagene TRANS-FACTORIAL Multi-Species (XSP1) HepG2 Assay for turtle Thyroid Hormone Receptor, alpha (TRa) (AID 2283834);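 further: hits raise reporter mRNA over the DMSO baseline so AC50 marks activators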
Summary of the method: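 HepG2 cells transiently transfected with GAL4-UAS reporter units for chimeric turtle TRa-Gal4; mRNA measured 24 h after dosing by RT-PCR and capillary electrophoresis fluorescence, gain of signal fitted against DMSO.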

[5] = molecular target: human Thyroid hormone Receptor alpha (TRa), THRA (gene 7067) (UniProt P10827); assay: ATG_hTRa_XSP2: Attagene TRANS-FACTORIAL Multi-Species (XSP2) HepG2 Assay for human Thyroid hormone Receptor alpha (TRa) (AID 2283838)
Summary of the method: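 HepG2 cells transiently transfected with multiplexed GAL4-UAS reporter units and exogenous NR-GAL4 chimeras; 24 h chemical exposure with 3 nM 6-alpha-fluorotestosterone and 1.5 nM norgestrel present. Reporter mRNA measured by RT-PCR, FAM labelling, HpaI digestion, capillary electrophoresis; gain-of-signal versus DMSO.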

[6] = molecular target: frog Thyroid hormone Receptor alpha (TRa), thra-a (gene 397942) (UniProt P15204); assay: ATG_frTRa_XSP2: Attagene TRANS-FACTORIAL Multi-Species (XSP2) HepG2 Assay for frog Thyroid hormone Receptor alpha (TRa) (AID 2283839)
Summary of the method: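 HepG2 transiently transfected with multiplexed GAL4-UAS reporters driven by frog TRa-Gal4 chimeras; 24 h chemical exposure. Reporter mRNA quantified by RT-PCR, FAM labelling, HpaI digestion and capillary electrophoresis; gain of signal versus DMSO.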

[7] = molecular target: human Thyroid hormone Receptor beta (TRb), THRB (gene 7068) (UniProt P10828); assay: ATG_hTRb_XSP2: Attagene TRANS-FACTORIAL Multi-Species (XSP2) HepG2 Assay for human Thyroid hormone Receptor beta (TRb) (AID 2283840);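 further: actives raise reporter mRNA so potency reflects agonist-like gain of signal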
Summary of the method: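 HepG2 transiently transfected with a multi-species panel including a human TRb–Gal4 chimera driving Gal4-UAS reporters; medium contained 3 nM 6-alpha-fluorotestosterone and 1.5 nM norgestrel. 24 h dosing; RT-PCR/capillary electrophoresis readout; positive-direction fit vs DMSO.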

PGR (gene 5241) = PGR (gene 5241) (UniProt P06401); assay: TOX21_PR_BLA_Followup_Agonist_ratio: Tox21 HEK293 Progesterone Receptor (PR) Agonism Beta-lactamase Follow-Up Assay, Ratio (AID 2283933)
Summary of the method: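 PR-UAS-bla HEK293T cells (GAL4-UAS beta-lactamase reporter) in medium with 2% charcoal-stripped FBS received compounds after 6 hr at 37C, then incubated 16 hr. LiveBLAzer FRET substrate added, 2 hr room temperature; cleaved/uncleaved (ch2/ch1) ratio fitted upward versus DMSO.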

[8] = ATG_M_61_XSP2: Attagene TRANS-FACTORIAL Multi-Species (XSP2) HepG2 Assay for M61 Transcription Factor (Internal Marker) (AID 2283835; active means hit-call score of the fitted dose curve at least 0.9, where 1 is the maximum; inactive means score below 0.9;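 further: active means a rise in signal above the DMSO baseline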)
Summary of the method: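 HepG2 cells transiently transfected with multiple GAL4-UAS reporter units; reporter mRNA measured 24 h after dosing by RT-PCR, fluorescent labelling and capillary electrophoresis. Medium contained 3 nM 6-alpha-fluorotestosterone and 1.5 nM norgestrel; internal marker, DMSO baseline.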

[9] = molecular target: zebrafish Thyroid Hormone Receptor beta (TRb), thrb (gene 30607) (UniProt Q9PVE4); assay: ATG_zfTRb_XSP2: Attagene TRANS-FACTORIAL Multi-Species (XSP1) HepG2 Assay for zebrafish Thyroid Hormone Receptor beta (TRb) (AID 2283836)
Summary of the method: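 HepG2 cells transiently transfected with multiplexed GAL4-UAS reporter units expressing chimeric NR-Gal4 proteins; read 24 h after dosing. Reporter mRNA quantified by RT-PCR, 6-FAM labelling, HpaI digest and capillary electrophoresis; gain of signal fitted relative to DMSO.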

[10] = CEETOX_H295R_11DCORT_noMTC: CeeTox H295R High-throughput Steroidogenesis Assay for 11-Deoxycortisol (11DCORT), maximum tolerated concentration (MTC) filtered results only (AID 2283911; active means hit-call score of the fitted dose curve at least 0.9, where 1 is the maximum; inactive means score below 0.9); conditions: actives raise or lower the signal
Summary of the method: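 H295R cells were prestimulated 48 h with 10 uM forskolin, then exposed 48 h to chemical (0.1% DMSO final). 11-Deoxycortisol in the medium was measured by MTBE extraction and HPLC-MS/MS, with bidirectional fitting versus DMSO and no MTC filtering of concentrations.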

[11] = CEETOX_H295R_OHPREG_noMTC: CeeTox H295R High-throughput Steroidogenesis Assay for OH-Pregnenolone (OHPREG), maximum tolerated concentration (MTC) filtered results only (AID 2283912; active means hit-call score of the fitted dose curve at least 0.9, where 1 is the maximum; inactive means score below 0.9); conditions: actives raise or lower the signal
Summary of the method: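 H295R cells prestimulated 48 h with 10 uM forskolin, then exposed 48 h to compound (0.1% DMSO). 17alpha-hydroxypregnenolone in medium measured by MTBE extraction and HPLC-MS/MS; bidirectional fit vs DMSO, concentrations not MTT/MTC-filtered.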

[12] = CEETOX_H295R_OHPROG_noMTC: CeeTox H295R High-throughput Steroidogenesis Assay for OH-Progesterone (OHPROG), maximum tolerated concentration (MTC) filtered results only (AID 2283914; active means hit-call score of the fitted dose curve at least 0.9, where 1 is the maximum; inactive means score below 0.9); conditions: actives raise or lower the signal
Summary of the method: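 H295R cells prestimulated 48 h with 10 uM forskolin, then exposed 48 h to chemical (0.1% DMSO final). 17alpha-hydroxyprogesterone in medium quantified by HPLC-MS/MS after MTBE extraction; bidirectional fitting versus DMSO, concentrations not MTC-filtered.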

[13] = CEETOX_H295R_ANDR_noMTC: CeeTox H295R High-throughput Steroidogenesis Assay for Androstenedione (ANDR), maximum tolerated concentration (MTC) filtered results only (AID 2283915; active means hit-call score of the fitted dose curve at least 0.9, where 1 is the maximum; inactive means score below 0.9); conditions: actives raise or lower the signal
Summary of the method: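 H295R cells, passage 10 or below, prestimulated 48 h with 10 uM forskolin, then exposed 48 h to chemical in 0.1% DMSO. Medium androstenedione extracted with MTBE, quantified by HPLC-MS/MS; concentrations not MTC-filtered; bidirectional fit versus DMSO.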

[14] = CEETOX_H295R_CORTISOL_noMTC: CeeTox H295R High-throughput Steroidogenesis Assay for Cortisol, maximum tolerated concentration (MTC) filtered results only (AID 2283916; active means hit-call score of the fitted dose curve at least 0.9, where 1 is the maximum; inactive means score below 0.9); conditions: actives raise or lower the signal
Summary of the method: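 H295R human adrenal cells prestimulated 48 h with 10 uM forskolin, then exposed 48 h to chemical in 0.1% DMSO; cortisol in medium quantified by HPLC-MS/MS; bidirectional fit vs DMSO baseline, concentrations not MTT-filtered for MTC.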

[15] = CEETOX_H295R_CORTIC_noMTC: CeeTox H295R High-throughput Steroidogenesis Assay for Corticosterone (CORTIC), maximum tolerated concentration (MTC) filtered results only (AID 2283917; active means hit-call score of the fitted dose curve at least 0.9, where 1 is the maximum; inactive means score below 0.9); conditions: actives raise or lower the signal
Summary of the method: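 H295R adrenal cells pre-stimulated 48 h with 10 uM forskolin, then exposed 48 h to chemical in 0.1% DMSO; corticosterone in medium quantified by HPLC-MS/MS, fitted bidirectionally versus DMSO without MTT-based concentration filtering.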

[16] = CEETOX_H295R_DOC_noMTC: CeeTox H295R High-throughput Steroidogenesis Assay for DOC, maximum tolerated concentration (MTC) filtered results only (AID 2283918; active means hit-call score of the fitted dose curve at least 0.9, where 1 is the maximum; inactive means score below 0.9); conditions: actives raise or lower the signal
Summary of the method: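 H295R cells prestimulated 48 h with 10 uM forskolin, then exposed 48 h to chemical in 0.1% DMSO. 11-Deoxycorticosterone in medium measured by MTBE extraction and HPLC-MS/MS; bidirectional fit vs DMSO, no MTC filter.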

[17] = CEETOX_H295R_PROG_noMTC: CeeTox H295R High-throughput Steroidogenesis Assay for Progesterone (PROG), maximum tolerated concentration (MTC) filtered results only (AID 2283920; active means hit-call score of the fitted dose curve at least 0.9, where 1 is the maximum; inactive means score below 0.9); conditions: actives raise or lower the signal
Summary of the method: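 H295R cells, prestimulated 48 h with 10 uM forskolin, exposed 48 h to chemical in 0.1% DMSO. Medium progesterone quantified by MTBE extraction and HPLC-MS/MS; bidirectional fit versus DMSO, concentrations not MTT-filtered.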

[18] = CEETOX_H295R_TESTO_noMTC: CeeTox H295R High-throughput Steroidogenesis Assay for Testosterone (TESTO), maximum tolerated concentration (MTC) filtered results only (AID 2283924; active means hit-call score of the fitted dose curve at least 0.9, where 1 is the maximum; inactive means score below 0.9); conditions: actives raise or lower the signal
Summary of the method: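 H295R cells prestimulated 48 h with 10 uM forskolin, then exposed 48 h to chemicals in 0.1% DMSO final. Testosterone in medium quantified by MTBE extraction and HPLC-MS/MS; bidirectional fit versus DMSO, concentrations […] filtered by MTT-based maximum tolerated concentration.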

frog Thyroid hormone Receptor alpha (TRa), thra-a (gene 397942), sequence (P15204 whole entry, looked up, the tested form may be a part): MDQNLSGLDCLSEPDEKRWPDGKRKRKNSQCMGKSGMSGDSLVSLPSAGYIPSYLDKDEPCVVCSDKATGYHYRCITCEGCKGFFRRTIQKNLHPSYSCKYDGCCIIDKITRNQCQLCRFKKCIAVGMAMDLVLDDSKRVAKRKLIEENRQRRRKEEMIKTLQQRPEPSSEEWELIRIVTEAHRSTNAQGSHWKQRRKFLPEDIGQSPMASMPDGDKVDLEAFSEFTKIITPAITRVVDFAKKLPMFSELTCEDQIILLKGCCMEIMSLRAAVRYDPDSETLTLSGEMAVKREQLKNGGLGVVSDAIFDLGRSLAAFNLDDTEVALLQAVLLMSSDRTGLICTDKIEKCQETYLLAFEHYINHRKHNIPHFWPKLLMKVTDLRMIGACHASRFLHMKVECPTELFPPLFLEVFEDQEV
zebrafish Thyroid Hormone Receptor beta (TRb), thrb (gene 30607), sequence (Q9PVE4 whole entry, looked up, the tested form may be a part): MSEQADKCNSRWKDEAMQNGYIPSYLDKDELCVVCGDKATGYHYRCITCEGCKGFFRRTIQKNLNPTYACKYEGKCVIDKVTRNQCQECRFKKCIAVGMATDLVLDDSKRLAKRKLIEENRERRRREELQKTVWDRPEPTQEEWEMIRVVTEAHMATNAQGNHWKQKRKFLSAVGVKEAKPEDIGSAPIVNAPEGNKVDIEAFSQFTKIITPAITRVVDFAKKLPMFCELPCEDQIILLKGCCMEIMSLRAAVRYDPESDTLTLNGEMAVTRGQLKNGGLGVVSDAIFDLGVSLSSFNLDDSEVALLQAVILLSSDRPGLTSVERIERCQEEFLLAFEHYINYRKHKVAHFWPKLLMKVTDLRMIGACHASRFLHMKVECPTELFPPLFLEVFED
human Thyroid hormone Receptor beta (TRb), THRB (gene 7068), sequence (P10828 whole entry, looked up, the tested form may be a part): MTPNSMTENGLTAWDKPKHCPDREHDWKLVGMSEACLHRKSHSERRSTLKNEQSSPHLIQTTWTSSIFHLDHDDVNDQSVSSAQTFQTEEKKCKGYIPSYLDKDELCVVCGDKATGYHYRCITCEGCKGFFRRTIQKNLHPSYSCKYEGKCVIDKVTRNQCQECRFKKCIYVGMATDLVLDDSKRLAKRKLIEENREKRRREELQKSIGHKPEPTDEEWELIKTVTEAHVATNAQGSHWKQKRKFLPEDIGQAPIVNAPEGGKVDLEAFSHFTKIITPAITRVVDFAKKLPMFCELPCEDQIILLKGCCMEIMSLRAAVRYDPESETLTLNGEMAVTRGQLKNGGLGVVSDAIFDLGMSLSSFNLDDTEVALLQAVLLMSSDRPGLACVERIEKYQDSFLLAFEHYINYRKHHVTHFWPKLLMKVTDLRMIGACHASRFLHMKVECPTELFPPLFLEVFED
human Thyroid hormone Receptor alpha (TRa), THRA (gene 7067), sequence (P10827 whole entry, looked up, the tested form may be a part): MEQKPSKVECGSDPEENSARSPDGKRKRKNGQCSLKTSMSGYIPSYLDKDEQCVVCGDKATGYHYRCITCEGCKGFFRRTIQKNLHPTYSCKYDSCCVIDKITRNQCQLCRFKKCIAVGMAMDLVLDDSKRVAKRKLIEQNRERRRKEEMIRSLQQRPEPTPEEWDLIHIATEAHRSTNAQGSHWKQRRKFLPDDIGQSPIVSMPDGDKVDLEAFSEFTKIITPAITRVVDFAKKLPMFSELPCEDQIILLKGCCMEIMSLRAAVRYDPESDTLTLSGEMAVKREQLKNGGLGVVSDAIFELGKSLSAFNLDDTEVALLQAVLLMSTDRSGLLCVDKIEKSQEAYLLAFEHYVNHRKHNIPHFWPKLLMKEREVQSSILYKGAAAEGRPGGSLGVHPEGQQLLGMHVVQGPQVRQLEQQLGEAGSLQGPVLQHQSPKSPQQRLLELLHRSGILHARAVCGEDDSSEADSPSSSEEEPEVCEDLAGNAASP
PGR (gene 5241), sequence (P06401 whole entry, looked up, the tested form may be a part): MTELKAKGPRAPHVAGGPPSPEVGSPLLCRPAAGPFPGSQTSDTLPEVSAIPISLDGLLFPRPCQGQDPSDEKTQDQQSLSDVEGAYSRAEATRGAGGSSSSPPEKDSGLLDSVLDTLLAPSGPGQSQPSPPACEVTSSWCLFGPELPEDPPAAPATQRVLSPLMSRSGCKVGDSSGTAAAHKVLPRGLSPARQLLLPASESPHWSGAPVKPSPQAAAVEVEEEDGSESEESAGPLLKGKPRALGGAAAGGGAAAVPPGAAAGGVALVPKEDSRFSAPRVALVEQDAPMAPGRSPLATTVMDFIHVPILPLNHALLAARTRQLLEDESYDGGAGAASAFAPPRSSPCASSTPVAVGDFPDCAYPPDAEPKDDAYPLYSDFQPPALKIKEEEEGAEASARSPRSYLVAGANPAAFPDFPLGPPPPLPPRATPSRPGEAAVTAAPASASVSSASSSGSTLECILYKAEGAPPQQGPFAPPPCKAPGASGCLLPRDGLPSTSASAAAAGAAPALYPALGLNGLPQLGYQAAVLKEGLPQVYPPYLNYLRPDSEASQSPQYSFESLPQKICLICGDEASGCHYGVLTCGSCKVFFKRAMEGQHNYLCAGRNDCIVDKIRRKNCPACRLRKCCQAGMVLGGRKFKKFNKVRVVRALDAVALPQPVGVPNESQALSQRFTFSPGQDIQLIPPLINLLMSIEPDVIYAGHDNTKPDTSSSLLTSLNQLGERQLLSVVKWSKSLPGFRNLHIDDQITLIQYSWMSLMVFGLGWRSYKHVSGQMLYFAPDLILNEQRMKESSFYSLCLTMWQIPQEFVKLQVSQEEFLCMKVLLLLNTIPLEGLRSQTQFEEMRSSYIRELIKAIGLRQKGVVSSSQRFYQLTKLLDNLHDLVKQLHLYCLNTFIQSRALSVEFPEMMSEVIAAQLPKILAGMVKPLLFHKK

In the case of CCC[CH2][Sn]([Cl])([Cl])[CH2]CCC, the AC50 [1] is reported as 3.24 µM (active) and the outcome [2] is reported as “inactive”.

With CCOCn1c(-c2ccc(Cl)cc2)c(C#N)c(Br)c1C(F)(F)F the AC50 [1] was 0.616 µM (active) and the outcome [2] was “inactive”.

In the case of CCCCCCCCCCCCOS(=O)(=O)O, the outcome [1] is reported as “inactive” and the outcome [2] is reported as “inactive”.

With COCCl the outcome [3] was “inactive”, the outcome [4] was “inactive” and the outcome [5] was “inactive”. The outcome [6] was “inactive” and the outcome [7] was “inactive”.

In the case of O=C1c2ccccc2C(=O)C1C(=O)C(c1ccccc1)c1ccc(Cl)cc1 (configuration not stated), the outcome [1] is reported as “inactive” and the outcome [2] is reported as “inactive”.

For Cc1ccccc1OP(=O)(Oc1ccccc1C)Oc1ccccc1C, the outcome (PGR (gene 5241)) was “inactive”.

With O=C(NC(=O)c1c(F)cccc1F)Nc1cc(Cl)c(OC(F)(F)C(F)C(F)(F)F)cc1Cl (configuration not stated) the outcome [1] was “inactive” and the outcome [2] was “inactive”.

For C=CC(Cl)CCl (configuration not stated), the outcome [1] was “inactive” and the outcome [2] was “inactive”.

In the case of CC(O)(CS(=O)(=O)c1ccc(F)cc1)C(=O)Nc1ccc(C#N)c(C(F)(F)F)c1 (configuration not stated), the outcome [3] is reported as “inactive”, the outcome [4] is reported as “inactive” and the outcome [8] is reported as “inactive”. The outcome [9] was “inactive”, the outcome [5] was “inactive” and the outcome [6] was “inactive”. The AC50 [7] was 155 µM (active), the outcome [7] was “inactive” and the AC50 [1] was 9.92 µM (active). For the same molecule, the AC50 [2] was 88.7 µM (active).

With CCOP(=S)(OCC)O/N=C(\C#N)c1ccccc1 the outcome [3] was “inactive”, the outcome [4] was “inactive” and the outcome [8] was “inactive”. For the same molecule, the outcome [9] was “inactive”, the outcome [5] was “inactive” and the outcome [6] was “inactive”. The outcome [7] was “inactive”, the outcome [1] was “inactive” and the outcome [2] was “inactive”.

With CC1(C)[C@H](C(=O)O[C@H](C#N)c2cccc(Oc3ccccc3)c2)[C@@H]1/C=C(\Cl)C(F)(F)F the outcome [1] was “inactive”.

With N#CCCC(Br)(C#N)CBr (configuration not stated) the outcome [1] was “inactive” and the outcome [2] was “inactive”.

For c1cc[c]([Sb]([c]2ccccc2)[c]2ccccc2)cc1, the outcome [10] was “inactive”, the AC50 [11] was 50 µM (active) and the AC50 [12] was 1.53 µM (active). The AC50 [13] was 27.8 µM (active), the AC50 [14] was 11.3 µM (active) and the AC50 [15] was 8.85 µM (active). For the same molecule, the outcome [16] was “inactive”, the AC50 [17] was 10.8 µM (active) and the outcome [18] was “inactive”.

In the case of O=c1oc2ccccc2c(O)c1C(CC(O)c1ccc(-c2ccc(Br)cc2)cc1)c1ccccc1 (configuration not stated), the AC50 [3] is reported as 6.09 µM (active), the outcome [4] is reported as “inactive” and the outcome [9] is reported as “inactive”. For the same molecule, the outcome [7] was “inactive”.

In the case of CCC[CH2][Sn]([CH2]CCC)([CH2]CCC)[CH2]CCC, the outcome [1] is reported as “inactive” and the outcome [2] is reported as “inactive”.

In the case of N#CS, the AC50 [1] is reported as 6.43 µM (active) and the outcome [2] is reported as “inactive”.

From PubChem BioAssay (EPA / NIEHS)
